Where “and” joins values, the source holds several entries; their conditions need not be identical. Identical values can stand only once. The panel holds about 83,000 compounds, 20% with a hit somewhere; the sample as a whole holds those more often.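 How to read the values: 0–100, growth inhibition (40 = 60% inhibited); 0, no net growth; -100 to 0, cell death (-40 = 40% of starting cells died; -100 = all dead).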
Legend:
Test in all cases: NCI-60 one-dose screen, 48 h (100 = growth as untreated, 0 = no growth, -100 = all killed)
Conditions in all cases: 10 µM unless noted; active = growth percent below 10; inactive = the rest
SK-MEL-2 melanoma = system: SK-MEL-2 melanoma
EKVX NSCLC = system: EKVX NSCLC
SN12C renal = system: SN12C renal
UO-31 renal = system: UO-31 renal
TK-10 renal = system: TK-10 renal
ACHN renal = system: ACHN renal
CAKI-1 renal = system: CAKI-1 renal
CCRF-CEM leukemia = system: CCRF-CEM leukemia
MOLT-4 leukemia = system: MOLT-4 leukemia
A498 renal = system: A498 renal

Measured: growth

Oc1ccc(O)c(-c2ccccc2)c1
inactive: SK-MEL-2 melanoma 72.5% | EKVX NSCLC 77.7% | SN12C renal 68% | UO-31 renal 43.4% | TK-10 renal 96.8% | ACHN renal 74.1% | CAKI-1 renal 74.6% | CCRF-CEM leukemia 10.1% | MOLT-4 leukemia 20.7%

COc1cc(NCCCCCCCNC(C)C)c2nccc(C)c2c1
inactive: SK-MEL-2 melanoma 103% and 126% | EKVX NSCLC 82.9% and 50.6% | SN12C renal 78% and 61.7% | UO-31 renal 38.4% and 47.1% | TK-10 renal 90.3% and 67.6% | ACHN renal 91.8% and 67.3% | CAKI-1 renal 87.7% and 45.5% | A498 renal 80.5% and 49.2% | MOLT-4 leukemia 80%

CC(=O)Oc1ccc(C2(c3ccc(OC(C)=O)cc3)C(=O)Nc3ccccc32)cc1
inactive: SK-MEL-2 melanoma 90.4% and 80.7% | EKVX NSCLC 86% and 85.8% | SN12C renal 17.7% and 16% | UO-31 renal 81.9% and 85.4% | TK-10 renal 18.3% and 35.6% | ACHN renal 67.6% and 63% | CAKI-1 renal 68.2% and 77.4% | CCRF-CEM leukemia 97.9% and 86.7% | MOLT-4 leukemia 71.4% and 97.6%

COc1ccc(/C=N/NC(N)=S)cc1
inactive: SK-MEL-2 melanoma 97.5% | EKVX NSCLC 64.1% | SN12C renal 96.1% | UO-31 renal 76.4% | TK-10 renal 104% | ACHN renal 101% | CAKI-1 renal 93.3% | CCRF-CEM leukemia 69.1% | MOLT-4 leukemia 136%

O=C(O)COc1ccccc1F
inactive: SK-MEL-2 melanoma 102% | EKVX NSCLC 111% | SN12C renal 98.3% | UO-31 renal 103% | TK-10 renal 109% | ACHN renal 108% | CAKI-1 renal 93.2% | MOLT-4 leukemia 95.3%

CCCC(=O)OCC(COC(=O)CCC)OC(=O)CCC
inactive: SK-MEL-2 melanoma 99.2% | EKVX NSCLC 93.7% | SN12C renal 96.9% | UO-31 renal 87.3% | TK-10 renal 99.4% | ACHN renal 108% | CAKI-1 renal 94.8% | CCRF-CEM leukemia 95.4% | MOLT-4 leukemia 102%

CCOC(=O)NC(N)=O
inactive: SK-MEL-2 melanoma 98.7% and 126% | SN12C renal 103% and 98.1% | UO-31 renal 86.6% and 95.3% | TK-10 renal 88.4% | ACHN renal 100% and 103% | CAKI-1 renal 99.1% and 101% | A498 renal 101% and 104% | CCRF-CEM leukemia 99.2% and 99.3% | MOLT-4 leukemia 97.2% and 106%

CCN(CC)C(=S)SCCO
inactive: SK-MEL-2 melanoma 105% | EKVX NSCLC 106% | SN12C renal 105% | UO-31 renal 93.8% | TK-10 renal 86% | ACHN renal 111% | CAKI-1 renal 107% | CCRF-CEM leukemia 100%

CCOC(=O)c1ccncc1
inactive: SK-MEL-2 melanoma 106% | EKVX NSCLC 104% | SN12C renal 98.9% | UO-31 renal 90.2% | TK-10 renal 99.4% | ACHN renal 119% | CAKI-1 renal 104% | A498 renal 86.8% | MOLT-4 leukemia 104%

Cc1onc(-c2c(F)cccc2Cl)c1-c1ncc(-c2ccc(Cl)cc2)o1
inactive: SK-MEL-2 melanoma 104% and 80% | EKVX NSCLC 53% | SN12C renal 71.9% and 37.3% | UO-31 renal 53.4% and 37.7% | TK-10 renal 84% and 53.8% | ACHN renal 46.1% and 31.3% | CAKI-1 renal 14% and 32% | CCRF-CEM leukemia 41.5% | MOLT-4 leukemia 42.4% and 16.1%

CC(C)(C)OC(=O)CC1(O)CCCCC1
inactive: SK-MEL-2 melanoma 107% | EKVX NSCLC 102% | SN12C renal 100% | UO-31 renal 101% | TK-10 renal 99.6% | ACHN renal 105% | CAKI-1 renal 100% | CCRF-CEM leukemia 106%

CCC(C)NC(=O)c1ccccc1C (centres undefined)
inactive: SK-MEL-2 melanoma 104% | EKVX NSCLC 91.2% | SN12C renal 96.5% | UO-31 renal 94.2% | TK-10 renal 99.3% | ACHN renal 95.4% | CAKI-1 renal 95.3% | CCRF-CEM leukemia 103% | MOLT-4 leukemia 114%

CC(C)(C)C1CCC(=NO)CC1 (centres undefined)
inactive: SK-MEL-2 melanoma 94.5% | EKVX NSCLC 102% | SN12C renal 103% | UO-31 renal 71.7% | TK-10 renal 108% | ACHN renal 105% | CAKI-1 renal 97.2% | CCRF-CEM leukemia 99.8% | MOLT-4 leukemia 123%

Reference: PubChem BioAssay (NCI)
